Laboratory results taken from PubChem BioAssay AID1159580 (chemical genetic matrix, 2015).
Among all 5,500 compounds or so, about 2,000 (36%) were called active. Inconclusive results (about 18%) are left out. Cut-off read from the data, not from the text of the source: active = normalized growth mostly below about 0.91 (no sharp cut-off); inconclusive = no clear call, values can overlap the other calls; inactive = mostly above about 0.92. The list shows a part of the results.

Experiment: chemical genetic growth profiling, strain panel (AID 1159580);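 note: tested at 20 µM; growth read once vehicle control cultures reached saturation at 30 °C; 1 = growth at the plate median or of vehicle wells; lower values mean less growth of the strain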
Conditions: growth OD

Measured: normalized growth

NC(=NCCCCCCN=C(N)N=C(N)Nc1ccc(Cl)cc1)N=C(N)Nc1ccc(Cl)cc1
active: S. cerevisiae deletion strains, locus YJR075W, strain HOC1, stronger effect = lower value 0.0644 | S. cerevisiae deletion strains, locus YKL009W, strain mrt4, stronger effect = lower value 0.478 | S. cerevisiae deletion strains, locus YKL085W, strain MDH1 (second series), stronger effect = lower value 0.906 | S. cerevisiae deletion strains, locus YKL085W, strain MDH1, stronger effect = lower value 0.906 | S. cerevisiae deletion strains, locus YKL160W, strain elf1, stronger effect = lower value 0.0627 | S. cerevisiae deletion strains, locus YKL190W, strain CNB1, stronger effect = lower value 0.0461 | S. cerevisiae deletion strains, locus YKR001C, strain vps1, stronger effect = lower value 0.0656 | S. cerevisiae deletion strains, locus YKR026C, strain gcn3, stronger effect = lower value 0.0624 | S. cerevisiae deletion strains, locus YKR091W, strain srl3, stronger effect = lower value 0.0577 | S. cerevisiae deletion strains, locus YLL001W, strain dnm1, stronger effect = lower value 0.0629 | S. cerevisiae deletion strains, locus YLL026W, stronger effect = lower value 0.0551 | S. cerevisiae deletion strains, locus YLL041C, strain sdh2, stronger effect = lower value 0.0558 | S. cerevisiae deletion strains, locus YLR027C, strain aat2, stronger effect = lower value 0.0552 | S. cerevisiae deletion strains, locus YLR039C, strain RIC1, stronger effect = lower value 0.0768 | S. cerevisiae deletion strains, locus YLR058C, strain SHM2, stronger effect = lower value 0.0478 | S. cerevisiae deletion strains, locus YLR102C, strain apc9, stronger effect = lower value 0.0634 | S. cerevisiae deletion strains, locus YLR113W, strain HOG1, stronger effect = lower value 0.126 | S. cerevisiae deletion strains, locus YLR221C, strain rsa3, stronger effect = lower value 0.058 | S. cerevisiae deletion strains, locus YLR258W, strain gsy2, stronger effect = lower value 0.0585 | S. cerevisiae deletion strains, locus YLR262C, strain YPT6 (second series), stronger effect = lower value 0.0721 | S. cerevisiae deletion strains, locus YLR262C, strain YPT6, stronger effect = lower value 0.0923 | S. cerevisiae deletion strains, locus YLR268W, strain sec22, stronger effect = lower value 0.0678 | S. cerevisiae deletion strains, locus YLR320W, strain mms22, stronger effect = lower value 0.0755 | S. cerevisiae deletion strains, locus YLR330W, strain CHS5, stronger effect = lower value 0.0516 | S. cerevisiae deletion strains, locus YLR342W, strain FKS1 (second series), stronger effect = lower value 0.0692 | S. cerevisiae deletion strains, locus YLR342W, strain FKS1, stronger effect = lower value 0.063 | S. cerevisiae deletion strains, locus YLR357W, strain rsc2, stronger effect = lower value 0.116 | S. cerevisiae deletion strains, locus YLR370C, strain arc18, stronger effect = lower value 0.0607 | S. cerevisiae deletion strains, locus YLR371W, strain rom2, stronger effect = lower value 0.0627 | S. cerevisiae deletion strains, locus YLR384C, strain iki3, stronger effect = lower value 0.057 | S. cerevisiae deletion strains, locus YLR418C, strain cdc73, stronger effect = lower value 0.0991 | S. cerevisiae deletion strains, locus YML016C, strain PPZ1, stronger effect = lower value 0.0482 | S. cerevisiae deletion strains, locus YML032C, strain rad52, stronger effect = lower value 0.0699 | S. cerevisiae deletion strains, locus YML120C, strain ndi1, stronger effect = lower value 0.0569 | S. cerevisiae deletion strains, locus YML124C, strain tub3, stronger effect = lower value 0.0596 | S. cerevisiae deletion strains, locus YMR058W, strain fet3, stronger effect = lower value 0.0607 | S. cerevisiae deletion strains, locus YMR078C, strain ctf18, stronger effect = lower value 0.071 | S. cerevisiae deletion strains, locus YMR125W, strain sto1, stronger effect = lower value 0.0789 | S. cerevisiae deletion strains, locus YMR129W, stronger effect = lower value 0.0564 | S. cerevisiae deletion strains, locus YMR205C, strain PFK2, stronger effect = lower value 0.0855 | S. cerevisiae deletion strains, locus YMR223W, strain ubp8, stronger effect = lower value 0.0651 | S. cerevisiae deletion strains, locus YMR231W, strain pep5, stronger effect = lower value 0.064 | S. cerevisiae deletion strains, locus YMR263W, strain SAP30, stronger effect = lower value 0.0566 | S. cerevisiae deletion strains, locus YMR307W, strain GAS1, stronger effect = lower value 0.0969 | S. cerevisiae deletion strains, locus YNL067W, strain RPL9B, stronger effect = lower value 0.0509 | S. cerevisiae deletion strains, locus YNL071W, strain lat1, stronger effect = lower value 0.0604 | S. cerevisiae deletion strains, locus YNL128W, strain TEP1, stronger effect = lower value 0.0651 | S. cerevisiae deletion strains, locus YNL153C, strain GIM3, stronger effect = lower value 0.0505 | S. cerevisiae deletion strains, locus YNL183C, strain NPR1, stronger effect = lower value 0.139 | S. cerevisiae deletion strains, locus YNL209W, strain ssb2, stronger effect = lower value 0.057 | S. cerevisiae deletion strains, locus YNL233W, strain BNI4, stronger effect = lower value 0.0552 | S. cerevisiae deletion strains, locus YNL248C, strain rpa49, stronger effect = lower value 0.075 | S. cerevisiae deletion strains, locus YNL271C, strain bni1, stronger effect = lower value 0.607 | S. cerevisiae deletion strains, locus YNL298W, strain CLA4, stronger effect = lower value 0.0653 | S. cerevisiae deletion strains, locus YNL307C, strain MCK1, stronger effect = lower value 0.0676 | S. cerevisiae deletion strains, locus YNL322C, strain KRE1 (second series), stronger effect = lower value 0.0655 | S. cerevisiae deletion strains, locus YNL322C, strain KRE1, stronger effect = lower value 0.0467 | S. cerevisiae deletion strains, locus YNR049C, strain mso1, stronger effect = lower value 0.0617 | S. cerevisiae deletion strains, locus YNR052C, strain pop2, stronger effect = lower value 0.0607 | S. cerevisiae deletion strains, locus YOL006C, strain TOP1, stronger effect = lower value 0.107 | S. cerevisiae deletion strains, locus YOL012C, strain htz1 0.183 | S. cerevisiae deletion strains, locus YOL147C, strain pex11, stronger effect = lower value 0.0595 | S. cerevisiae deletion strains, locus YOR001W, strain rrp6, stronger effect = lower value 0.0681 | S. cerevisiae deletion strains, locus YOR061W, strain CKA2, stronger effect = lower value 0.0471 | S. cerevisiae deletion strains, locus YOR069W, strain VPS5, stronger effect = lower value 0.0468 | S. cerevisiae deletion strains, locus YOR070C, strain gyp1, stronger effect = lower value 0.0572 | S. cerevisiae deletion strains, locus YOR080W, strain dia2, stronger effect = lower value 0.0623 | S. cerevisiae deletion strains, locus YOR083W, strain WHI5, stronger effect = lower value 0.0615 | S. cerevisiae deletion strains, locus YOR106W, strain vam3, stronger effect = lower value 0.0675 | S. cerevisiae deletion strains, locus YOR136W, strain idh2, stronger effect = lower value 0.0708 | S. cerevisiae deletion strains, locus YOR144C, strain elg1, stronger effect = lower value 0.0593 | S. cerevisiae deletion strains, locus YOR184W, strain ser1, stronger effect = lower value 0.0744 | S. cerevisiae deletion strains, locus YOR231W, strain MKK1, stronger effect = lower value 0.0973 | S. cerevisiae deletion strains, locus YOR265W, strain rbl2, stronger effect = lower value 0.0543 | S. cerevisiae deletion strains, locus YOR270C, strain vph1, stronger effect = lower value 0.107 | S. cerevisiae deletion strains, locus YOR290C, strain snf2, stronger effect = lower value 0.0655 | S. cerevisiae deletion strains, locus YOR316C, strain cot1, stronger effect = lower value 0.0609 | S. cerevisiae deletion strains, locus YPL051W, strain arl3, stronger effect = lower value 0.0612 | S. cerevisiae deletion strains, locus YPL055C, strain LGE1, stronger effect = lower value 0.0688 | S. cerevisiae deletion strains, locus YPL078C, strain atp4, stronger effect = lower value 0.0665 | S. cerevisiae deletion strains, locus YPL106C, strain sse1, stronger effect = lower value 0.0968 | S. cerevisiae deletion strains, locus YPL240C, strain hsp82, stronger effect = lower value 0.0556 | S. cerevisiae deletion strains, locus YPL241C, strain CIN2, stronger effect = lower value 0.0486 | S. cerevisiae deletion strains, locus YPL256C, strain CLN2, stronger effect = lower value 0.124 | S. cerevisiae deletion strains, locus YPR119W, strain clb2, stronger effect = lower value 0.0667 | S. cerevisiae deletion strains, locus YPR163C, strain tif3, stronger effect = lower value 0.0696 | S. cerevisiae deletion strains, locus YPR167C, strain met16, stronger effect = lower value 0.0625 | S. cerevisiae deletion strains, strain wtn01, stronger effect = lower value 0.0592 | S. cerevisiae strains, strain wild type, stronger effect = lower value 0.0489
inactive: S. cerevisiae deletion strains, locus YKL068W, stronger effect = lower value 0.977 | S. cerevisiae deletion strains, locus YNL250W, strain rad50, stronger effect = lower value 0.909 | S. cerevisiae deletion strains, locus YPR141C, strain kar3, stronger effect = lower value 1.01
